Screening results (PubChem)
Pol kappa inh-1 = qHTS for Inhibitors of Polymerase Kappa; DNA polymerase kappa (Homo sapiens), Q9UBT6; purified Pol kappa, fluorescent DNA synthesis assay, 10 min; Potency, µM (series often up to 107 µM), without a hit: at the highest dose activity, negative = inhibition, actives largely listed as inhibitors; 0.53% of 400,000 active; also: potency is read from the fitted curve at half-maximal effect; % is scaled to controls: 0 for no effect and ±100 for the full control effect
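Kinetic fluorescence readout at 0 and 10 min followed reaction start with substrate at 50 nM final. Beforehand, enzyme (10 nM Pol kappa) stood 15 min with compound at room temperature; buffer-only wells were negative controls.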
Pol eta inh-1 = qHTS for Inhibitors of Polymerase Eta. recombinant Pol eta, fluorescent DNA replication assay. Potency, µM (doses to about 114 µM), for the others: at the highest dose activity change, negative = inhibition, hits mostly inhibitors. 1.2% of 390,000 active. DNA polymerase eta (Homo sapiens), Q9Y253; also: potency is read from the fitted curve at half-maximal effect; % is scaled to controls: 0 for no effect and ±100 for the full control effect
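Fluorescent replication assay: 50 nM final substrate added after a 15 min room-temperature compound preincubation with 10 nM enzyme. Signal taken at 0 min and again at 10 min.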
PI5P4K alpha inh = qHTS for Inhibitors of phosphatidylinositol 5-phosphate 4-kinase (PI5P4K); Phosphatidylinositol 5-phosphate 4-kinase type-2 alpha (Homo sapiens), P48426; PI5P4Kalpha enzyme, ADP-Glo luminescence, 60 min; active compounds read low; max response, %; 1.2% of 330,000 active; AID 652105, 2013; active = max response of -50% or lower; inconclusive = between -30% and -50%; inactive = -30% or higher; also: value at the top dose of about 77 µM; % is scaled to controls: 0 for no effect and ±100 for the full control effect
Target sequence (P48426 whole entry, looked up): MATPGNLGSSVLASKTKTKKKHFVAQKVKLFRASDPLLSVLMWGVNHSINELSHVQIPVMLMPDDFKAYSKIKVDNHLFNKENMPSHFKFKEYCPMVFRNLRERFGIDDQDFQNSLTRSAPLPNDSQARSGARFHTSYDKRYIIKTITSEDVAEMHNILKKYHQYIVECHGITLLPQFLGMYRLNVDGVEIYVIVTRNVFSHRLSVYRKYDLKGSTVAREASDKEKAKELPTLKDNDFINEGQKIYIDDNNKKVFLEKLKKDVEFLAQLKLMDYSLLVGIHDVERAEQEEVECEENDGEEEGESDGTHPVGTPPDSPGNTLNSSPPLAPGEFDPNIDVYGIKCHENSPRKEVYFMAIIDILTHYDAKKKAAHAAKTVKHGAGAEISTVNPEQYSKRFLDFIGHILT
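Single end-point luminescence (ADP-Glo) quantified ADP from PI5P4Kalpha turnover; ATP 5 microM final, 1 h at RT, 0.1% CHAPS and 0.28 mM EGTA in HEPES pH 7.4.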
Pol iota inh = qHTS for Inhibitors of Polymerase Iota; DNA polymerase iota (Homo sapiens), Q9UNA4; Pol iota fluorescent replication assay, 10 min; Potency, µM (highest dose often 115 µM), for inactives: at the top dose activity, negative = inhibition, most hits filed as inhibitors; 1% of 390,000 active; also: potency is read from the fitted curve at half-maximal effect
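Pol iota at 10 nM preincubated 15 min with compounds at room temperature; reaction started with fluorescent substrate, 50 nM final. Fluorescence read kinetically at 0 and 10 min; buffer-only wells as negative control.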
Pol beta inh = qHTS Assay for Inhibitors of DNA Polymerase Beta | AID 485314, 2010 | Pol beta primer extension/strand displacement, fluorescence kinetic | Potency, µM (highest dose often 114 µM), for the others: at the top dose activity change, negative = inhibition, usual class: inhibitors | P06746 | 1.3% of 340,000 active; also: potency is read from the fitted curve at half-maximal effect; % is scaled to controls: 0 for no effect and ±100 for the full control effect
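Pol beta (10 nM) was preincubated with compound for 15 min at room temperature. The reaction was then started with 50 nM substrate and read immediately and after a further 10 min at room temperature.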
FEN1 inh = qHTS Assay for the Inhibitors of Human Flap endonuclease 1 (FEN1). 0.35% of 390,000 active. P39748. Recombinant FEN1 flap cleavage, fluorescence, 15 min. Potency, µM (highest dose often 114 µM), inactives show at the highest dose activity change, negative = inhibition, actives largely listed as inhibitors. AID 588795, 2011; also: potency is read from the fitted curve at half-maximal effect; % is scaled to controls: 0 for no effect and ±100 for the full control effect; nearly all actives have a fitted effect of over 65% in size
Target sequence (P39748 whole entry, looked up): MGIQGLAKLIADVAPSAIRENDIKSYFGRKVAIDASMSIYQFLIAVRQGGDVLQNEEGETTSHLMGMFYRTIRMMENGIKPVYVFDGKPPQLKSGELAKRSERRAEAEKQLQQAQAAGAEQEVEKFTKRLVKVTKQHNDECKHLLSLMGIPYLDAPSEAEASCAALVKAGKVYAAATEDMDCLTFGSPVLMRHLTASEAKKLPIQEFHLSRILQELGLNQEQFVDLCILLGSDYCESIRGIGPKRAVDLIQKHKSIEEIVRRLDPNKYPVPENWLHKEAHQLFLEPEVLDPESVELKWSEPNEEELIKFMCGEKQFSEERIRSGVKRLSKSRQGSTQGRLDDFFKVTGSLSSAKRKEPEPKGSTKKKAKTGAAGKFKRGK
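Concentration–response screening of FEN1 (10 nM): 15 min compound preincubation at room temperature, reaction started with 50 nM substrate and read at 0 and 15 min. Corrected, normalized data were fitted by a four-parameter Hill equation.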
GALK confirm = Confirmation Assay for Inhibitors of Human Galactokinase (GALK) | purified GALK, Kinase-Glo ATP depletion luminescence | shares compounds with Pol eta inh-1 | AID 2015, 2009 | Potency, µM (top dose mostly 115 µM), inactives show at the top dose activity, negative = inhibition, hits mostly inhibitors | 70% of 150 active
Redox cycling = Confirmatory Assay for Inhibitors of Human Galactokinase (GALK): Phenol-HRP redox assay counterscreen. 40% of 150 active. Potency, µM (top dose mostly 115 µM), for the others: top-dose activity change, negative = H2O2 signal, usual class: inhibitors. shares compounds with Pol eta inh-1. Phenol red-HRP H2O2 redox cycling, absorbance 600 nm. AID 2035, 2009
HEK293 tox = Secondary Assay for Inhibitors of Human Galactokinase (GALK): HEK-293 Cell Viability Assay; shares compounds with Pol eta inh-1; HEK-293 viability, ATP luminescence (CellTiter-Glo), 24/48 h; Potency, µM (top dose mostly 46.1 µM), without a hit: at the highest dose activity change, negative = cytotoxicity, most hits filed as inhibitors; 10% of 170 active; also: potency is read from the fitted curve at half-maximal effect; % is scaled to controls: 0 for no effect and ±100 for the full control effect
Pol kappa inh-2 = qHTS for Inhibitors of Polymerase Kappa: Confirmatory Assay for Cherry-picked Compounds | shares compounds with Pol eta inh-1 | 76% of 920 active | purified Pol-kappa, fluorescent strand-displacement substrate | Potency, µM, most hits filed as inhibitors; also: potency is read from the fitted curve at half-maximal effect
Pol eta inh-2 = qHTS for Inhibitors of Polymerase Eta: Confirmatory Assay for Cherry-picked Compounds; Potency, µM, usual class: inhibitors; Pol eta primer extension, TAMRA/BHQ fluorescence, 10 min; 64% of 2,600 active; shares compounds with Pol eta inh-1; also: potency is read from the fitted curve at half-maximal effect
Active calls of the source: *; ! = a repeat was not active; [ ] = dose if it differs, or a comment. An excerpt weighted towards active compounds, which were near 2.8% of everything screened. Unless noted, calls follow the shape of the dose curve; as a rule, active = well fitted curve in the direction sought with a large enough effect; inconclusive = small, poorly fitted or top-dose-only effect, or another doubt; inactive = no such curve, though single readings can be large; an effect the other way counts as inactive or inconclusive.

`CCc1ccc(NC(=O)CSc2ccc(-c3ccco3)nn2)cc1` gave Pol kappa inh-1 -0.8%, Pol eta inh-1 -13.1%, PI5P4K alpha inh -15.6, Pol iota inh 125.7%, Pol beta inh inconclusive and FEN1 inh 4.2%.
O=C(N/N=C/c1ccncc1)c1cccc(NC(=O)c2ccc(Cl)cc2)c1 was read as Pol kappa inh-1 -9.5%[60.1 µM], Pol eta inh-1 -28.6%, PI5P4K alpha inh -5.2, Pol iota inh inconclusive, Pol beta inh 44.7µM*, FEN1 inh inconclusive and Pol kappa inh-2 inconclusive.
`Cc1c(CCC(=O)NCCCCCC(=O)O)c(=O)oc2cc3occ(-c4ccccc4)c3cc12` gave Pol kappa inh-1 inconclusive, Pol eta inh-1 22.4µM*, PI5P4K alpha inh -7.8, Pol iota inh 44.7µM*, Pol beta inh inconclusive, FEN1 inh inconclusive, Pol kappa inh-2 inconclusive and Pol eta inh-2 53.6*.
Cc1ccc(C)c(NC(=O)CCNS(=O)(=O)c2ccc3[nH]c(=O)oc3c2)c1 was read as Pol kappa inh-1 3.5%, Pol eta inh-1 22.4µM*, PI5P4K alpha inh 0.8, Pol iota inh -17.4%, Pol beta inh 11.2µM*, FEN1 inh 5.8% and Pol eta inh-2 inconclusive.
Screening COc1ccc2c(-c3ccccc3)cc(SCC(=O)NC3CCS(=O)(=O)C3)nc2c1 (stereo unspecified) returned Pol kappa inh-1 -0.3%, Pol eta inh-1 -12.9%, PI5P4K alpha inh 18.0, Pol iota inh 14.3%, Pol beta inh 1.2% and FEN1 inh inconclusive.
`COc1cc(OC)c(OC)cc1/C=C/c1nc2ccccc2o1` gave Pol kappa inh-1 -6.8%, Pol iota inh 27.0% and FEN1 inh -4.8%.
COc1ccc(-c2nc(-c3ccc(NC(=O)c4ccncc4)cc3)no2)cc1OC was read as Pol kappa inh-1 -5.9%, Pol eta inh-1 4.1%, PI5P4K alpha inh -12.9, Pol iota inh 6.2%, Pol beta inh -22.2% and FEN1 inh -9.8%.
Screening C[C@@H]1/C(=N/O)CC2C[C@@H]1C2(C)C returned Pol kappa inh-1 -3.9%[60.1 µM].
`C/C(N)=C(/C#N)C(=O)COC(=O)C1Cc2ccccc2CN1S(C)(=O)=O` (stereo unspecified) gave Pol kappa inh-1 inconclusive, Pol eta inh-1 20µM*, PI5P4K alpha inh -59.4*!, Pol iota inh 22.4µM*, Pol beta inh 39.8µM*, FEN1 inh 0.2% and Pol eta inh-2 67.5*.
O=C(COC(=O)CN1C(=O)C(=O)c2ccccc21)OCN1C(=O)c2ccccc2C1=O was read as Pol kappa inh-1 -4.5%, Pol eta inh-1 0.3%, PI5P4K alpha inh 1.4, Pol iota inh -4.9%, Pol beta inh 24.5% and FEN1 inh -5.0%.
Screening CCN(CC(=O)Nc1cc(Cl)cc(Cl)c1)CC(=O)NC1CCS(=O)(=O)C1 (stereo unspecified) returned Pol kappa inh-1 1.5%, Pol eta inh-1 -8.7%, PI5P4K alpha inh 8.4, Pol iota inh -6.9% and FEN1 inh 12.0%.
Screening CNCC(=O)N(CC(C)C)c1c(N)n(CC(C)C)c(=O)[nH]c1=O returned Pol kappa inh-1 -12.7%, Pol eta inh-1 -10.4%, PI5P4K alpha inh -1.5, Pol iota inh 38.8%, Pol beta inh 10.1% and FEN1 inh -2.4%.
`CC(=O)c1ccc(NC(=O)c2cc(=O)[nH]c3ccccc23)cc1` gave Pol kappa inh-1 -4.9%, Pol eta inh-1 1.2%, PI5P4K alpha inh -15.4, Pol iota inh -2.9%, Pol beta inh 5.0% and FEN1 inh -3.9%.
O=C(COc1ccc(F)cc1)Nc1nc(-c2cccnc2)cs1 was read as Pol eta inh-1 35.5µM*, PI5P4K alpha inh inconclusive and Pol eta inh-2 inconclusive.
Screening S=C1Cc2ccccc2N1 returned Pol kappa inh-1 -23.4%, Pol eta inh-1 25.1µM*, PI5P4K alpha inh -63.8*, Pol iota inh 10µM*, Pol beta inh 1.3%, FEN1 inh inconclusive, GALK confirm 26.6µM*, Redox cycling 7.49µM* and HEK293 tox 0.2%.
For Cc1ccc(C(=O)NCc2occc2C(=O)O)o1 the results were Pol kappa inh-1 inconclusive, Pol eta inh-1 28.2µM*, Pol iota inh inconclusive, Pol beta inh 20µM*, FEN1 inh -1.8%, Pol kappa inh-2 23.8* and Pol eta inh-2 30.1*.
Screening O=[N+]([O-])c1ccc(O)c(C=NNc2ccc(S(=O)(=O)O)cc2)c1 returned Pol kappa inh-1 inconclusive, Pol eta inh-1 6.31µM*, PI5P4K alpha inh -23.8, Pol iota inh 22.4µM*, FEN1 inh -2.4%, Pol kappa inh-2 21.2* and Pol eta inh-2 53.6*.
`Cc1ccc2c(c1)c1c(c(=O)n(-c3ccccc3C)c(=O)n1CC(=O)c1ccc(Cl)cc1)n2C` gave Pol kappa inh-1 -2.3%, Pol eta inh-1 -20.1%, Pol iota inh 31.1%, Pol beta inh inconclusive and FEN1 inh -2.7%.
